Measured values taken from PubChem BioAssay (NCI).
This is part of a sample that, as a whole, favours compounds with a hit. Of some 83,000 tested, about 20% had one in any assay.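 Values shown are percent growth following 48 h exposure of cells in 96-well plates to a single concentration of compound; below 10 was considered active.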 Calls of active or inactive are those of the source.

test system: SNB-19 CNS; assay: NCI-60 one-dose screen, 48 h (100 = growth as untreated, 0 = no growth, -100 = all killed); conditions: 10 µM unless noted
Procedure: Growth inhibition of the SNB-19 human tumor cell line is measured as a screen for anti-cancer activity. Cells are grown in 96 well plates and exposed to the test compound for 48 hours. Compounds are tested at a single concentration, which is 10^-5 M for most compounds. The reported endpoint is percent growth (GI% or GIPRCNT), where numbers from 0 - 100% represent growth inhibition, and numbers from -100% - 0 represent cell death. For example, a value of 40 represents 60% growth inhibition. A value of 0 means no net growth occurred over the course of the experiment. A value of -40 indicates 40% of cells at the beginning of the experiment died by the end of the experiment. A value of -100 means all cells are dead at the end of the experiment.
NCI-60 Human Tumor Cell Lines Screen was performed using the standard one-dose NCI protocol, which is described in more detail at https://dtp.cancer.gov/discovery_development/nci-60/default.htm.
Compounds with GIPRCNT values below 10 were considered active. Activity score was based on GIPRCNT using the following formula: […]
Score is 0 for GIPRCNT values of 100 or above, 50 for GIPRCNT values of 0, and 100 for GIPRCNT values of -100.

Row | SMILES | growth
1 | COC(=O)/C=C/c1cccc2c1C(=O)NC(C)(c1cc3ccccc3oc1=O)N2 (stereo not given) | 81.5% (inactive)
2 | O=C(N=Nc1c(O)[nH]c2ccc(Cl)cc12)c1ccc2nc(-c3ccccc3)[nH]c2c1 | -52.5% (active)
3 | O=C(COc1ccc(NC(=O)Nc2ccc(Cl)c(Cl)c2)cc1)N=Nc1c(O)[nH]c2ccc([N+](=O)[O-])cc12 | 67% (inactive)
4 | C#CCOc1ccc(/C=N/Nc2nc(-c3cc4cc(Br)ccc4oc3=O)cs2)cc1OC | 49.6% (inactive)
5 | O=C1C(=Nc2ccc(F)c(Cl)c2)c2cccc3cccc1c23 | 71.2% (inactive)
6 | Cc1ccc(-c2nc(C#N)c(S(=O)(=O)N3CCN(S(=O)(=O)c4ccccc4)CC3)o2)cc1 | 74.9% (inactive)
7 | COc1cc(OC)cc(C(=O)Nc2cccc(-c3cn(-c4ccc(S(N)(=O)=O)cc4)nn3)c2)c1 | 17.8% (inactive)
8 | CCN1C(=O)/C(=N\N=C(/C)c2ccc3c(c2)Nc2ccccc2S3)c2cc(Cl)ccc21 | 64.4% (inactive)
9 | CCN(CC)CCOc1ccc(Nc2ncc3cc(-c4ccc(O)c(C#N)c4)c(=O)n(C)c3n2)cc1 | 108% (inactive)
10 | COc1cc(C2CC(c3cc(OC)c(OC)c(OC)c3)=Nc3c(N)nc(N)nc3N2)ccc1Oc1nc(NCCO)nc(N2CCOCC2)n1 (stereo not given) | 94.9% (inactive)
11 | O=C(/C=C/c1cccc(OCc2ccccc2)c1)c1nc2ccccc2[nH]1 | 53.6% (inactive)
12 | COc1ccc2[nH]c(O)c(N=NC(=O)COc3ccc(NC(=O)Nc4ccccc4)cc3)c2c1 | 14.6% (inactive)
13 | CC(C)(C)OC(=O)/C=C/c1cccc2c1C(=O)NC(C)(c1cc3cc(Cl)ccc3oc1=O)N2 (stereo not given) | 42.1% (inactive)
14 | N#Cc1ccc(/C=N/NC(=O)c2[nH]c3ccc(Br)cc3c2-c2ccccc2)o1 | 34.5% (inactive)
15 | O=[N+]([O-])c1ccc(/C=C/c2nc3ccccc3n3c(=S)[nH]nc23)cc1 | 78.4% (inactive)
16 | O=C(NN1C(=O)/C(=C/C=C/c2ccc([N+](=O)[O-])o2)SC1=S)c1ccccc1O | -96.1% (active)
17 | Nc1n[nH]c2cccc(C#Cc3cccc(NC(=O)c4cccc(Cl)c4)c3)c12 | 55.2% (inactive)
18 | COc1cc2c(c(OC)c1OC)C(=O)CC(c1cccc(NC(=O)c3cc(NC(=O)[C@H](CO)NC(=O)OC(C)(C)C)ccc3Cl)c1)O2 (stereo not given in full) | 45% (inactive)
19 | CCN(CC)c1ccc(/C=N/Nc2nc(-c3ccc(Br)cc3)cs2)c(O)c1 | 107% (inactive)
20 | COc1cc(-c2cc(-c3cccc(OCC(=O)O)c3)[nH]c(=O)c2C#N)cc(OC)c1OC | 92.3% (inactive)

Row | SMILES | growth
21 | COc1cc2c(c(OC)c1OC)C(=O)CC(c1cccc(NC(=O)c3cc(NC(=O)[C@@H](N)CO)ccc3C)c1)O2 (stereo not given in full) | 109% (inactive)
22 | NS(=O)(=O)c1ccc(-n2cc(-c3cccc(NC(=O)c4cc(N5CCOCC5)cc(C(F)(F)F)c4)c3)nn2)cc1 | 40.8% (inactive)
23 | CNC(=O)c1cc(Oc2ccc3nc(NC(=O)Nc4cccc(OC(F)(F)F)c4)sc3c2)ccn1 | -46.6% (active)
24 | CC1=C(C(=O)OC(C)C)C(c2cccc(O)c2)NC(=S)N1 (stereo not given) | 96.8% (inactive)
25 | c1ccc(-c2csc(Nc3cccc(Nc4nc(-c5ccccc5)cs4)c3)n2)cc1 | 58% (inactive)
26 | O=c1[nH]n(C(=S)N/N=C/c2ccccc2Cl)c(=O)c2ccccc12 | 8.55% (active)
27 | COc1c(F)ccc(C(=O)Nc2ccc3nc(NC(=O)C4CCCN(S(=O)(=O)c5ccc(Cl)cc5)C4)sc3c2)c1F (stereo not given) | 82.5% (inactive)
28 | Cn1cc(NC(=O)c2cc(NC(=O)c3ccc(/C=C/c4ccccc4)cc3)cn2C)cc1C(=O)NCCCN1CCOCC1 | 70.4% (inactive)
29 | COc1ccc(-c2ccc(SCC(=O)Nc3ccc(S(N)(=O)=O)cc3Br)nn2)cc1 | 23.4% (inactive)
30 | COc1ccc2c(c1)c(-c1cc3nc(-c4cn(C)c5ncc(Br)cc45)cc(N)n3n1)cn2C | -16.9% (active)
31 | COc1cc2c(c(OC)c1OC)C(=O)CC(c1cccc(NC(=O)c3cccc(NC(=O)[C@H](C)NC(=O)OC(C)(C)C)c3)c1)O2 (stereo not given in full) | 78.8% (inactive)
32 | C/C(=N\Nc1ccc(S(N)(=O)=O)cc1)c1ccc(N=Nc2c(Nc3ccccc3)[nH][nH]c2=O)cc1 | -5.15% (active)
33 | Cc1nc(Nc2ccccn2)sc1C(=O)CC(SCC(=O)Nc1ccc(Cl)cc1)c1ccccc1F (stereo not given) | 11% (inactive)
34 | Cc1ccc(S(=O)(=O)c2nc(S(=O)(=O)c3ccc(C)cc3)c(N3CCC(O)CC3)s2)cc1 | 68.3% (inactive)
35 | CN(C)CCOc1ccc(C(=O)C2[C@H](c3ccc(Cl)cc3)[C@@H](c3ccccc3)NC23C(=O)Nc2ccccc23)cc1 (stereo not given in full) | 83.8% (inactive)
36 | Cc1ccc([C@H]2C(C(=O)c3ccc(Cl)cc3)C3(N[C@@H]2c2ccccc2)C(=O)Nc2ccc(Br)cc23)cc1 (stereo not given in full) | 66.5% (inactive)
37 | COc1ccc(/C=N/NC(=O)Cn2nc(Cc3ccc(OC)cc3)c3onc(C)c3c2=O)cc1 | 56.3% (inactive)
38 | Cc1ccc2c(N)c(C(=O)Nc3ccc(OC(F)(F)F)cc3)sc2n1 | 79.5% (inactive)
39 | COc1ccc(C(=O)/C=C/c2ccc3ccccc3c2)cc1S(N)(=O)=O | -49.6% (active)
40 | CC1(C)CC[C@]2(C(=O)O)CC[C@]3(C)C(=CCC4[C@@]5(C)C[C@@H](O)[C@@H]6OC(c7ccc(F)cc7)OC[C@@]6(C)C5CC[C@]43C)C2C1 (stereo not given in full) | 34.9% (inactive)
